Assay outcomes as filed in PubChem BioAssay.
This is a sample that favours compounds with a hit; in the whole collection about 13% have one here.
Cycloheximide cs: affects cycloheximide protein synthesis inhibition readout, counter-screen | cell reporter, cycloheximide protein synthesis inhibition counterscreen | max response, % | hit rate 12% among 300,000 | AID 2314; in the data active means max response mostly above about 13%, no sharp cut-off; inactive means mostly below about 14%; further: read at 38.3 µM for the half of the compounds with a filed dose
LASV entry inh: blocks Lassa virus binding to or entry into cells. Potency, µM (titrated, usually from 37.9 µM), usual class: inhibitors. hit rate 1.2% among 300,000. Lassa virus pseudotype entry inhibition, cell reporter. AID 540256; calls by dose curve; tested in HEK293 cells; further: nearly all actives have a fitted effect of over 50% in size
FMDV antiviral: blocks foot and mouth disease virus; hit rate 1.2% among 410,000; Potency, µM (top dose mostly 57.9 µM), hits mostly inhibitors; FMDV antiviral cell-based qHTS; calls by dose curve; tested in HEK293T cells; further: read-out not given here; nearly all actives have a fitted effect of over 45% in size
Shiga inhibitor: blocks Shiga toxin action in Vero cells. hit rate 9.2% among 290,000. Vero cells, Shiga toxin protein synthesis inhibition reporter. inhibition, % at 38.7 µM; in the data active means inhibition mostly above about 28%, no sharp cut-off; inactive means mostly below about 43%
HCV inhibitor: HCV inhibition; Huh7.5.1 HCVcc-Cre infection, luciferase reporter, 44 h; Potency, µM (series often up to 41.8 µM), usual class: inhibitors; hit rate 3.4% among 340,000; AID 651820; active means well fitted inhibition curve with a large enough effect; inconclusive means small, poorly fitted or top-dose-only effect, or another doubt; inactive means no such curve, though single readings can be large or run the other way
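Whole-lifecycle infectious HCVcc-Cre system; cells 1,000/well, compound then virus (~0.5 moi) added 4 h after plating, 44 h culture. Luciferase read 15 sec following 15 min substrate incubation, room temp.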
Marburg entry inh: inhibitors of Marburg virus binding or cell entry. Marburg virus pseudotyped entry inhibition, cell reporter. Potency, µM (highest dose often 37.8 µM), hits mostly inhibitors. hit rate 1.8% among 300,000. AID 540276; calls by dose curve; tested in HEK293 cells
A number is an active result; . = inactive; ? = inconclusive; / = no result given.

SMILES	Cycloheximide cs	LASV entry inh	FMDV antiviral	Shiga inhibitor	HCV inhibitor	Marburg entry inh
O=C1CC(C(=O)N2CCOc3ccc(CN4CCC(Oc5cccnc5)CC4)cc3C2)c2ccccc21 (configuration not stated)	/	/	.	/	/	/
Nc1ccccc1C(=O)N=Nc1[nH]c(N)c2ccccc12	43.6	?	.	16.2	.	?
CCC(C)c1ccc(S(=O)(=O)N2CCN(CC(O)CN3CCOCC3)CC2)cc1 (configuration not stated)	/	/	.	/	.	/
COc1cc(/C=N/NC(=O)c2csc3c2CCCC3)ccc1OCCN1CCOCC1	26	/	?	.	?	/
O=C(Nc1cc(S(=O)(=O)N2CCOCC2)ccc1OCC(F)(F)F)C1CCCC1	/	/	.	/	/	/
CCCn1nc2cc(C(=O)NCCc3cccs3)ccc2c1OCC	28.5	/	.	73.4	?	/
COc1cccc2cc(C(=O)OC(C)C(=O)c3ccc(C)cc3)c(=O)oc12 (configuration not stated)	.	.	.	.	.	?
CC(=O)N1CCc2cc(S(=O)(=O)N3c4ccccc4CC3C)ccc21 (configuration not stated)	.	?	/	.	?	?
O=[N+]([O-])c1ccc(OCc2cnc(Cl)s2)c([N+](=O)[O-])c1	20	.	.	.	.	.
COc1ccccc1N(C)S(=O)(=O)c1ccc(C(=O)Nc2ccc3nc(C)sc3c2)cc1	.	?	25µM	.	?	?
CC(C)COC(=O)c1ccc(NC(=O)C2C3CCC(C3)C2C(=O)O)cc1 (configuration not stated)	62	.	.	74	.	.
NS(=O)(=O)c1ccc(NCc2cnc3ccccc3n2)cc1	/	/	.	/	/	/
COc1cccc(C(=O)COC(=O)c2ccc(NC(C)=O)cc2)c1	16	.	.	.	.	?
COCCCNC(=O)Cc1c(C)c2c(cc(C)c3c(C(C)(C)C)coc32)oc1=O	.	/	.	.	11.2µM	/
CC(C)(C)c1ccc(C(=O)Nc2ccc(OCc3cc(=O)n4ccsc4n3)cc2)cc1	/	.	?	/	/	.
COCC(C)n1c(C)cc(C(=O)COc2ccc(N(C)S(=O)(=O)c3ccc(NC(C)=O)cc3)cc2)c1C (configuration not stated)	/	?	.	/	?	?
CCSc1nnc(NC(=O)c2cc(-c3ccccc3O)n[nH]2)s1	.	.	.	.	.	.
Nc1nc(=S)c2ncn([C@@H]3O[C@H](CO)[C@@H](O)[C@H]3O)c2[nH]1	/	/	.	/	2.2µM	/
COc1ccc2nc(SC(C)C(=O)NC3(C#N)CCCCC3)[nH]c2c1 (configuration not stated)	/	/	.	/	?	/
CCOC(=O)c1ccc(NC(=O)CCOc2ccccc2)cc1	.	.	.	.	.	?
CN1/C(=C\C(=O)c2cccs2)Sc2ccccc21	39.4	?	.	89.7	?	?
O=C(O)C(Cc1ccccc1)N=Cc1c(O)c2ccccc2oc1=O (configuration not stated)	.	.	.	.	.	.
CC1(C)CC(N2CCCC2)=CC(=[N+]2CCCCCC2)C1	.	?	?	.	?	1.5µM
CC(C)(C)n1cnc2cc(NC(=O)c3ccc(Cl)cc3)ccc21	33	?	.	92	?	?
Cc1ccc(OCC(=O)OCc2cc(=O)n3nc(C4CCCCC4)sc3n2)cc1C	/	.	.	/	/	/
SMILES	Cycloheximide cs	LASV entry inh	FMDV antiviral	Shiga inhibitor	HCV inhibitor	Marburg entry inh
O=C(CSc1ccc(-c2nc3ccccc3[nH]2)cn1)Nc1ccc(S(=O)(=O)N2CCCC2)cc1	40.0	.	.	32.6	.	.
O=C(c1cccc(-c2nnc(-c3ccccc3)o2)c1)N1CCCCCC1	37	.	.	102	?	?
Cc1cc(NCCc2ccc(Cl)cc2)n2ncnc2n1	.	.	.	.	?	.
CCc1ccc(S(=O)(=O)Nc2ccc(-c3ccc4nncn4n3)cc2)s1	/	.	.	/	.	.
O=C(NC1CCCCCCC1)c1ccc(Br)cc1	/	?	.	/	.	?
Cc1cc2nc(-c3ccc(SCC(=O)Nc4ccc(S(=O)(=O)N5CCCC5)cc4)nc3)[nH]c2cc1C	35.9	?	.	81.4	?	11.6µM
O=C(Nc1ccc2c(c1)OCO2)NC1(C(F)(F)F)Oc2ccccc2O1	.	.	.	.	?	.
O=C(NCc1ccco1)c1ccc2c(c1)N(Cc1ccccc1)CCS2	.	/	.	.	.	.
O=C(NN=C1C2CC3CC(C2)CC1C3)c1cccs1	48	.	/	73	.	.
CC(/C=N/NC(=O)c1cnccn1)=C\c1ccco1	31.8	.	.	.	.	.
O=c1nc2c(O)cccn2c2c1c(=O)[nH]c1ccccc12	.	.	.	.	.	.
C=C(C)C1CC=C(C)C(=NNC(=O)c2ccncc2)C1 (configuration not stated)	/	.	.	/	.	.
CCn1c(/C=C/c2ccc(O)cc2)nc2ccccc2c1=O	.	?	.	.	?	?
COC(=O)c1c(NC(=O)CCCOc2ccc(C(C)(C)C)cc2)sc2c1C(C(=O)OC)CC2 (configuration not stated)	.	?	35µM	.	/	/
CN(C)c1ncnc2c1nnn2C1OC(CO)C(O)C1O (configuration not stated)	/	/	.	/	/	/
N=C1C=CC(=C(c2ccc(N)cc2)c2ccc(N)cc2)C=C1	/	5µM	.	/	6.3µM	4µM
COc1ccc(-c2cn3ccc4ccccc4c3n2)cc1	37	?	.	64	?	.
CCOC(=O)C1(CCOc2ccccc2)CCN(Cc2ccncc2)CC1	.	.	?	.	?	?
O=C(COC(=O)COc1cccc(F)c1)Nc1nc2ccccc2s1	/	/	.	/	.	/
CCN(CC)S(=O)(=O)c1cccc(NC(=O)/C=C/c2cccc([N+](=O)[O-])c2)c1	.	?	18µM	.	6.3µM	?
CCN1CCC(NC(=O)Nc2cc(Cl)ccc2OC)CC1	.	.	.	.	.	7.1µM
Cc1ccccc1NC(=O)CCN1CCN(C)CC1	.	/	.	.	.	/
Cc1ccc(C(=O)Cc2nc3ccccc3[nH]2)cc1	36	/	.	65	.	.
Cc1cccc(NC(=O)CSc2nc3ccc(NC(=O)COc4ccccc4C)cc3s2)c1	/	?	.	/	/	?
CCOC(=O)C1(CCOC)CCN(C/C=C/c2ccccc2OC)CC1	/	/	?	/	11.2µM	/
SMILES	Cycloheximide cs	LASV entry inh	FMDV antiviral	Shiga inhibitor	HCV inhibitor	Marburg entry inh
CCc1nn(CC(=O)N2CCN(Cc3ccc4c(c3)OCO4)CC2)c(=O)c2cc3occc3n12	.	.	?	.	?	?
O=C(Cc1cccs1)Nc1ccc(-c2nc3ccccc3[nH]2)cc1	37	?	.	131	.	?
C/C(=N\NC(=O)C1CC1c1ccccc1)c1ccc(C)s1 (configuration not stated)	.	?	.	.	.	.
CCOC(=O)N1CCN([N+]([O-])=NOc2cc(O/N=[N+](\[O-])N(C)C)c([N+](=O)[O-])cc2[N+](=O)[O-])CC1	.	/	/	.	/	/
C/C(CC(=O)Nc1cc(C)ccn1)=N\NC(=O)c1ccccc1C	26	/	.	51	.	?
COc1cc(C)nc(N2CCCC(C(=O)NC3CCC(C)CC3)C2)n1 (configuration not stated)	32	.	/	.	.	.
O=C1/C(=C\c2ccccc2)C[C@@]2(O)[C@H]3Cc4ccc(O)c5c4[C@@]2(CCN3CC2CC2)[C@@H]1O5	/	/	22.4µM	/	/	/
O=C1CCC/C(=N\NC(=O)COc2ccc(Cl)cc2)C1	.	.	.	.	.	?
O=C(Nc1cccc2ccccc12)c1cccc([N+](=O)[O-])c1	.	/	.	.	.	/
